Source: PubChem BioAssay (NCI)
The panel holds about 79,000 compounds, 15% with a hit somewhere; the sample as a whole holds those more often. Calls of active or inactive are those of the source. No stated cut-off is given here; in the data, active means growth inhibition above about 70%; inactive means the rest.

Tests used:
[1] = NCI Yeast Anticancer Drug Screen. Data for the rad50 strain (AID 155);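 further: 0% = growth of vehicle-only cultures of the same strain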; settings: S. cerevisiae rad50 strain growth inhibition; at 50.0 µM; hits give high values
Outline: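 Yeast carrying a defined DNA repair defect were exposed to test compounds, and growth was compared with vehicle-treated controls to give percent inhibition.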

[2] = NCI Yeast Anticancer Drug Screen. Data for the mec2-1 strain (AID 157); settings: S. cerevisiae mec2-1 strain, at 50.0 µM, hits give high values
Outline: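 Compounds were applied to mec2-1 yeast cells. Their growth was then compared with that of vehicle-treated cultures to give growth inhibition.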

[3] = NCI Yeast Anticancer Drug Screen. Data for the sgs1 mgt1 strain (AID 161);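 further: 0% = growth of cultures given vehicle only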; settings: S. cerevisiae sgs1 mgt1 strain, at 50.0 µM, hits give high values
Outline: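 Compounds are added to genetically altered yeast, and growth is compared with cultures given vehicle alone to give percent inhibition.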

[4] = NCI Yeast Anticancer Drug Screen. Data for the cln2 rad14 strain (AID 165);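 further: 0% = growth equal to vehicle treated cultures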; settings: S. cerevisiae cln2 rad14 strain, at 50.0 µM, hits give high values
Outline: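 Strain: cln2 rad14 yeast, altered in cell cycle control and DNA damage repair. Read-out: growth inhibition vs vehicle.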

[5] = NCI Yeast Anticancer Drug Screen. Data for the bub3 strain (AID 167); settings: S. cerevisiae bub3 mutant strain, at 50.0 µM, hits give high values
Outline: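 Compounds were applied to a genetically altered yeast strain carrying a cell-cycle control defect. Growth inhibition was scored against vehicle-treated controls.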

[6] = NCI Yeast Anticancer Drug Screen. Data for the mlh1 rad18 strain (AID 175); settings: S. cerevisiae mlh1 rad18 strain growth inhibition; at 50.0 µM; hits give high values
Outline: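 A repair-deficient yeast strain is exposed to test compound, and growth is scored relative to vehicle-treated controls.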

Structure (SMILES) | growth inhibition [1] | growth inhibition [2] | growth inhibition [3] | growth inhibition [4] | growth inhibition [5] | growth inhibition [6]
O=C([O-])C(=O)[O-].[Co+3].[NH2-].[NH2-].[NH2-].[NH2-].[O-][Cl+3]([O-])([O-])O | 18.5% (inactive) | 21.9% (inactive) | 13.2% (inactive) | 15.7% (inactive) | 18.1% (inactive) | 36.8% (inactive)
CCOc1ccc(/C=C/c2cc(OC)c(OC)c(OC)c2)cc1 | -27.9% (inactive) | -21.7% (inactive) | -23.8% (inactive) | -10.3% (inactive) | -8.6% (inactive) | -34.2% (inactive)
O=c1cc(CCl)occ1O | 7.35% (inactive) | 19.5% (inactive) | 20.6% (inactive) | -5.75% (inactive) | 16.1% (inactive) | 15.1% (inactive)
O=C1C=CC(=Nc2ccc(N(CCCl)CCCl)cc2)C=C1 | 39.5% (inactive) | 18.8% (inactive) | 13.3% (inactive) | 3.5% (inactive) | 7.1% (inactive) | 3.5% (inactive)
C/C=C1/CN2C3C[C@H]1C(CO)(C(=O)OC)[C@H]2Cc1c3n(C)c2ccccc12 (some centres not stated) | -1.2% (inactive) | -4.35% (inactive) | 16.7% (inactive) | -0.1% (inactive) | 7% (inactive) | -8.9% (inactive)
CCOP(=O)(OCC)/C(C#N)=C/c1nccn1C | -15.2% (inactive) | 0.15% (inactive) | -13.7% (inactive) | 34.3% (inactive) | 24.1% (inactive) | -34.4% (inactive)
COC(=O)CCP(CCC(=O)OC)c1ccccc1 | -3.9% (inactive) | -11% (inactive) | -7.15% (inactive) | -10.7% (inactive) | -4.85% (inactive) | 1.1% (inactive)
COc1ccc(C(CC(=O)O)CC(=O)N(CCCl)CCCl)cc1C (configuration not stated) | 64% (inactive) | 25.6% (inactive) | 17% (inactive) | 27.1% (inactive) | 63.7% (inactive) | 24.4% (inactive)
O=C1NC(=O)C(C(=O)C(=O)Nc2cccc(C(F)(F)F)c2)C(=O)N1 | -17.7% (inactive) | 0.1% (inactive) | -44.7% (inactive) | -1.75% (inactive) | -31% (inactive) | -40.9% (inactive)
CC#CC(O)(C(=O)OC)c1ccccc1 (configuration not stated) | -7.35% (inactive) | 12.6% (inactive) | -20.8% (inactive) | -23.6% (inactive) | -5.1% (inactive) | -1.9% (inactive)
COC1CCC2NCCNC2C1 (configuration not stated) | 6.35% (inactive) | -6% (inactive) | -9.85% (inactive) | -22.9% (inactive) | -8.7% (inactive) | 2.5% (inactive)
C=CCOC(=O)C(Br)CC (configuration not stated) | 7.65% (inactive) | -3.2% (inactive) | -3.7% (inactive) | -6.25% (inactive) | 11.9% (inactive) | -14.5% (inactive)
Cc1cccc(C)c1NC(=O)C(=O)C1C(=O)NC(=O)NC1=O | -45.5% (inactive) | -2.6% (inactive) | -6% (inactive) | 15.8% (inactive) | -17.1% (inactive) | -31.9% (inactive)
O=C(Nc1c(Cl)cc([N+](=O)[O-])cc1Cl)C(=O)C1C(=O)NC(=S)NC1=O | 11.9% (inactive) | -28.4% (inactive) | -12.1% (inactive) | 7.65% (inactive) | 10.6% (inactive) | -5.9% (inactive)
c1ccc2sc(SNC3CCCCC3)nc2c1 | -29.7% (inactive) | -65.1% (inactive) | -60.1% (inactive) | -128% (inactive) | 13.6% (inactive) | 2.4% (inactive)
Cc1ccc(P(=O)(O)O)cc1 | -10.9% (inactive) | -15.9% (inactive) | 12.1% (inactive) | 2.6% (inactive) | -2.2% (inactive) | -14.8% (inactive)
CCOP(=O)(OCC)Oc1ccc(SC)cc1 | -7.85% (inactive) | -14.3% (inactive) | -9.65% (inactive) | -14.9% (inactive) | 12.9% (inactive) | -14.8% (inactive)
Cn1c[n+](C)nn1 | -2.75% (inactive) | -12.8% (inactive) | -1.3% (inactive) | -29.1% (inactive) | -3.25% (inactive) | -18.2% (inactive)
S=C(SP(SC(=S)N1CCCCC1)SC(=S)N1CCCCC1)N1CCCCC1 | 28.9% (inactive) | -31.9% (inactive) | 47.5% (inactive) | -10.2% (inactive) | -2.2% (inactive) | 39.7% (inactive)
CC(CCC#N)([N+](=O)[O-])[N+](=O)[O-] | 17.1% (inactive) | 12.8% (inactive) | 4.35% (inactive) | 0.5% (inactive) | 10.3% (inactive) | 12.9% (inactive)
CCN1C(=O)CC(=O)N(CC)C1=S | 24.4% (inactive) | -12.4% (inactive) | -8.55% (inactive) | 12.2% (inactive) | 8.45% (inactive) | 21.2% (inactive)

Structure (SMILES) | growth inhibition [1] | growth inhibition [2] | growth inhibition [3] | growth inhibition [4] | growth inhibition [5] | growth inhibition [6]
CN(C)P(=O)(N(C)C)N(C)C.[CH3][Sn]([CH3])([Cl])[Cl] | 5.75% (inactive) | -1.2% (inactive) | 52.4% (inactive) | 49.9% (inactive) | 63.8% (inactive) | 82.2% (active)
CC(=O)CC(C)=O.CC(=O)CC(C)=O.CC(=O)CC(C)=O.[Tb] | -0.8% (inactive) | -7.7% (inactive) | -3.95% (inactive) | 26.8% (inactive) | -2.95% (inactive) | -19.8% (inactive)
CC(C)CCCC(C)CCC1C(=O)NC(=S)NC1=O (configuration not stated) | 8.45% (inactive) | 10.2% (inactive) | -4.4% (inactive) | 1.75% (inactive) | -3.05% (inactive) | 32.1% (inactive)
COP(=O)(OC)C(C)(C)NC(=O)NC(F)(F)F | -1.9% (inactive) | -14.9% (inactive) | -24.6% (inactive) | 28.9% (inactive) | 11.1% (inactive) | -4.25% (inactive)
C=CC1CN2CCC1CC2C(O)c1ccnc2ccccc12 (configuration not stated) | 11.9% (inactive) | -3.7% (inactive) | 5.95% (inactive) | 10.9% (inactive) | 20.1% (inactive) | 4.1% (inactive)
O=P(O)(O)SP(=O)(O)O.[Mn] | -14.7% (inactive) | -14.2% (inactive) | -1.9% (inactive) | -30.2% (inactive) | -11.7% (inactive) | -16.1% (inactive)
S=C(N=Nc1ccccc1)NNc1ccccc1.[Zn+2] | 28.1% (inactive) | -9.35% (inactive) | 19.4% (inactive) | 12.3% (inactive) | 36% (inactive) | 12.3% (inactive)
O=[P+](O)c1cccnc1 | 6.6% (inactive) | -8.05% (inactive) | 14.2% (inactive) | 17.4% (inactive) | 16.7% (inactive) | 13.8% (inactive)
Cc1ccc2[nH]cc(CCN)c2c1 | -5.9% (inactive) | -53.1% (inactive) | -5.4% (inactive) | 21.8% (inactive) | -19.8% (inactive) | -27.5% (inactive)
COP(=S)(c1ccccc1)N(C)C(=O)Oc1cccc(C(C)C)c1 (configuration not stated) | 21.2% (inactive) | 30.7% (inactive) | 34.2% (inactive) | 25.8% (inactive) | 43.8% (inactive) | 45.7% (inactive)
CSC(SC)=C(C(=O)O)P(=O)(O)O | -32.4% (inactive) | -3.05% (inactive) | -8.2% (inactive) | 19.1% (inactive) | -9.8% (inactive) | -16.6% (inactive)
CC(C)N1C(=O)NC(=O)C2(CCCC2)C1=O | -2.15% (inactive) | 3.05% (inactive) | -1.5% (inactive) | -28.4% (inactive) | -12.6% (inactive) | -2.5% (inactive)
CC(O)CN(CCN(CC(C)O)CC(C)O)CC(C)O.[Cl-].[Zn+2] (configuration not stated) | 14.9% (inactive) | 9.25% (inactive) | 17.4% (inactive) | 10.7% (inactive) | 8.8% (inactive) | 6.1% (inactive)
O=C1OC(C(O)CO)C(O)=C1OC[N+]1(CCCl)CCN(CCCl)CC1 (configuration not stated) | 11.8% (inactive) | 12.7% (inactive) | 4.9% (inactive) | 4.7% (inactive) | 10.3% (inactive) | 9.4% (inactive)
c1cc[n+]2c(c1)-c1cccc[n+]1CC2 | 65.8% (inactive) | 11% (inactive) | 52.7% (inactive) | 26% (inactive) | 19.3% (inactive) | 53.1% (inactive)
CCCCS(=O)(=O)C(c1ccccc1)c1ccccc1 | 69.2% (inactive) | 97.4% (active) | 96% (active) | 56.5% (inactive) | 96.5% (active) | 96.4% (active)
C/C(=N\NS(=O)(=O)c1ccc(C)cc1)C(CN(C)C)C(c1ccccc1)c1c(O)c2ccccc2oc1=O (configuration not stated) | 59.9% (inactive) | 42.2% (inactive) | 65.2% (inactive) | 52.9% (inactive) | 54.7% (inactive) | 51.9% (inactive)
COC(C)C(O)(C(=O)OCC1=CCN2CCC(O)C12)C(C)(C)O (configuration not stated) | 1.25% (inactive) | -5.35% (inactive) | 21.4% (inactive) | 5.4% (inactive) | 10.1% (inactive) | -52.4% (inactive)
C=C1[C@@H](C)[C@H]2[C@H](Cc3ccccc3)NC(=O)[C@]23OC(=O)/C=C/[C@H](O)CCC[C@@H](C)C/C=C/[C@H]3[C@@H]1O | 53.4% (inactive) | 25.8% (inactive) | 24.6% (inactive) | 39% (inactive) | 58.8% (inactive) | 58.5% (inactive)
CN1C2CCC1CC(OC(=O)/C=C\c1ccccc1)C2 (configuration not stated) | 29% (inactive) | -7.7% (inactive) | -5.45% (inactive) | 1.95% (inactive) | 8.45% (inactive) | 9.6% (inactive)
Cc1cc2[nH]c3c(C#N)c(OC(=O)N(C)C)c(-c4ccccc4)c(=O)n3c2cc1C | -8.75% (inactive) | 9.5% (inactive) | -7.85% (inactive) | -7.15% (inactive) | 1.9% (inactive) | 1.6% (inactive)
